From PubChem BioAssay (EPA / NIEHS) come the findings set out here.

Inconclusive results are not listed. The source made the active and inactive calls. The calls were made as follows: active = hit-call score of the fitted dose curve at least 0.9, where 1 is the maximum; inconclusive = response in the unintended direction; inactive = score below 0.9.

What is called AC50 is the concentration giving half of the maximal activity seen.

This assay is described as follows: Tanguay_ZF_120hpf_SOMI_legacy: (Legacy) Oregon State University Tanguay Lab 120 Hour Post-fertilization zebrafish Assay for Somite Malformation (AID 2283647). Here is the method: Tanguay_ZF_120hpf_legacy is a whole embryo, multiplexed endpoint assay using zebrafish larvae exposed for 120 hours post fertilization on a 96-well plate.Tanguay_ZF_120hpf_SOMI_legacy is one of one assay component(s) measured or calculated from the Tanguay_ZF_120hpf_legacy assay. It is designed to make measurements of zebrafish development as detected with brightfield microscopy of developing zebrafish embryos.Data from the assay component Tanguay_ZF_120hpf_SOMI_legacy was analyzed into 1 assay endpoints. This assay endpoint, Tanguay_ZF_120hpf_SOMI_legacy, was analyzed in the positive analysis fitting direction relative to DMSO as the negative control and baseline of activity. Using a type of morphology reporter, gain-of-signal activity can be used to understand changes in developmentals as they relate to the whole embryo. To generalize the intended target to other relatable targets, this assay endpoint is annotated to the zebrafish development intended target family, where the subfamily is somitogenesis.
Zebrafish husbandry: Tropical 5D wild-type adult zebrafish were housed in at an approximate density of 1000 per 100 gallon tank at the Sinnhuber Aquatic Research Laboratory, Oregon State University, Corvallis, OR. Each tank was kept at standard laboratory conditions of 28C on a 14-h light/10-h dark photoperiod in fish water consisting of reverse osmosis water supplemented with a commercially available salt (Instant Ocean). Spawning funnels were placed into the tanks the night prior, and embryos were collected and staged. To increase bioavailability, the chorion was enzymatically removed using pronase (63.6mg/ml, >/= 3.5U/mg, Sigma-Aldrich: P5147) at 4 hours post fertilization (hpf) using a custom automated dechorionator.Chemical exposures: Six hpf dechorionated embryos were placed 1 embryo per well in a 96-well plate prefilled with 90 ul of EM using automated embryo placement systems (AEPS). Ten microliters of each row of dilution plate 2 was added to 2 exposure plates. The final DMSO concentration used was 0.64% (vol/vol). Thirty-two embryos were also exposed to 5uM trimethyltin chloride (positive control). Plates were sealed to prevent evaporation and foil covered to reduce light exposure and kept in a 28C incubator. Embryos were statically exposed until 120 hpf. At 24 hpf, embryos were assessed for photomotor response using a custom photomotor response analysis tool (PRAT) and for developmental toxicity endpoints (MO24: mortality at 24 hpf, DP: developmental progression, SM: spontaneous movement, and NC: notochord distortion). At 120 hpf, locomotor activity was measured using Viewpoint Zebralab and assessed for 18 endpoints. Zebrafish acquisition and analysis program (ZAAP), a custom program designed to inventory, acquire, and manage zebrafish data, was used to collect developmental endpoints as either present or absent (i.e., binary responses were recorded). If mortality occurred for an embryo (at either 24 or 120 hpf), the non-mortality endpoints were not measured.
In the case of `CCCSP(=O)(OCC)Oc1ccc(Br)cc1Cl` (stereo not given), the outcome was inactive.
Same read-out and setting: as for `CCOC(=O)COc1cc(-c2nn(C)c(OC(F)F)c2Cl)c(F)cc1Cl`, the entry is “inactive”; as for `CCOP(=S)(Oc1cnc(C(C)(C)C)nc1)OC(C)C` (stereo not given), “inactive”.
Still for that read-out and setting: as for `CSc1nnc(C(C)(C)C)c(=O)n1N`, the entry is “inactive”.
Consider `CC(Oc1cccc(Cl)c1)C(=O)O` (stereo not given), for which the compound was called inactive.
On the same count and under the same terms, as for `CCCCOC(=O)c1ccccc1C(=O)O`, the entry is “inactive”; as for `Nc1nc(N)nc(NC2CC2)n1`, “inactive”.
Turning to `CCCSP(=O)(OCC)SCCC`, the call was inactive.
Still for that read-out and setting: as for `COP(=O)(OC)SCn1c(=O)oc2cc(Cl)cnc21`, the entry is “inactive”; as for `CCOC(=O)CC(SP(=O)(OC)OC)C(=O)OCC` (stereo not given), “inactive”.
Turning to `FC(F)C(F)(F)OCC(Cn1cncn1)c1ccc(Cl)cc1Cl` (stereo not given), the half-maximal activity concentration (AC50) was 48.5 µM (active).
Turning to `CCC(CC)Nc1c([N+](=O)[O-])cc(C)c(C)c1[N+](=O)[O-]`, the result was inactive.
As for `CN(C)C(=O)Nc1cccc(C(F)(F)F)c1`, the call was inactive.
On to `Cc1nn(-c2cc(NS(C)(=O)=O)c(Cl)cc2Cl)c(=O)n1C(F)F`, for which the compound was classed as inactive.
On the same count and under the same terms, as for `CCOP(=S)(OCC)OC(Cl)C(Cl)(Cl)Cl` (stereo not given), the entry is “inactive”; as for `CSC1=N[C@@](C)(c2ccccc2)C(=O)N1Nc1ccccc1`, “inactive”; as for `CNC(=O)Oc1cccc2c1OC(C)(C)O2`, “inactive”.
On the same count and under the same terms, for `O=c1ccc(=O)[nH][nH]1` the value was “inactive”; for `CCOP(=O)(OCC)Oc1cc(C)nc(C(C)C)n1`, “inactive”.
The same measure, in the same setting: for `CC(C)N(C(=O)SCC(Cl)=C(Cl)Cl)C(C)C` the value was “inactive”.
Take `CCCCSP(=O)(SCCCC)SCCCC`: the compound was called inactive.
Still for that read-out and setting: for `C=C(C)[C@H]1Cc2c(ccc3c2O[C@@H]2COc4cc(OC)c(OC)cc4[C@@H]2C3=O)O1` the value was “inactive”; for `CCC(=NOC/C=C/Cl)C1=C(O)CC(C2CCOCC2)CC1=O` (stereo not given), “inactive”.
On the same count and under the same terms, as for `CCc1cccc(C)c1N(C(=O)CCl)C(C)COC` (stereo not given), the entry is “inactive”.
Same read-out and setting: for `CNc1cnn(-c2cccc(C(F)(F)F)c2)c(=O)c1Cl` the value was “inactive”.
Turning to `C[Si](Cn1cncn1)(c1ccc(F)cc1)c1ccc(F)cc1`, the AC50 was 47.7 µM (active).
Take `COc1ccc(C(=CC(=O)N2CCOCC2)c2ccc(Cl)cc2)cc1OC`: the call was inactive.
Still for that read-out and setting: as for `CCc1cccc(CC)c1N(COC)C(=O)CCl`, the entry is “inactive”.
Still for that read-out and setting: as for `Cc1ccn2nc(S(=O)(=O)Nc3c(F)cccc3F)nc2n1`, the entry is “inactive”; as for `COP(=O)(OC)OC(Br)C(Cl)(Cl)Br` (stereo not given), “inactive”; as for `CC1=NNC(=O)N(/N=C/c2cccnc2)C1`, “inactive”.
For the compound `CCOP(=S)(OCC)Oc1ccc([N+](=O)[O-])cc1`, the outcome was inactive.
As to `CCOP(=S)(OCC)Oc1ccc2c(C)c(Cl)c(=O)oc2c1`, the outcome was inactive.
In the case of `CON=C(C(=O)OC)c1ccccc1CON=C(C)c1cccc(C(F)(F)F)c1`, the compound was called inactive.
Same read-out and setting: for `CC1(C(=O)Nc2ccc(O)c(Cl)c2Cl)CCCCC1` the value was “inactive”.
Same read-out and setting: for `C#CCC1=C(C)C(OC(=O)C2C(C=C(C)C)C2(C)C)CC1=O` (stereo not given) the value was “inactive”; for `CC(COc1ccc(Oc2ccccc2)cc1)Oc1ccccn1` (stereo not given), “inactive”; for `CC(=NC#N)N(C)Cc1ccc(Cl)nc1`, “inactive”.
Still for that read-out and setting: as for `C[N+]1(C)CCCCC1`, the entry is “inactive”; as for `CC(C)=CC1C(C(=O)OCN2C(=O)C3=C(CCCC3)C2=O)C1(C)C` (stereo not given), “inactive”.
